Test results taken from the supplement of paper PMC11732987, “Enantioselective OTUD7B fragment discovery through chemoproteomics screening and high-throughput optimisation” (Communications Chemistry, 2025).

Key:
Assay in all cases: log2 ratio of Biotin-Ahx-Ub-VS probe labelling (fragment/DMSO); higher = less target engagement (more negative = stronger competition), active = hit call of the paper (q ≤ 0.05, log2 ratio ≤ -1)
Conditions in all cases: compound concentration: 200 uM; treatment time: 3 h
USP42 = target: T1, USP42 (UniProt Q9H9J4)
T1 sequence (whole entry): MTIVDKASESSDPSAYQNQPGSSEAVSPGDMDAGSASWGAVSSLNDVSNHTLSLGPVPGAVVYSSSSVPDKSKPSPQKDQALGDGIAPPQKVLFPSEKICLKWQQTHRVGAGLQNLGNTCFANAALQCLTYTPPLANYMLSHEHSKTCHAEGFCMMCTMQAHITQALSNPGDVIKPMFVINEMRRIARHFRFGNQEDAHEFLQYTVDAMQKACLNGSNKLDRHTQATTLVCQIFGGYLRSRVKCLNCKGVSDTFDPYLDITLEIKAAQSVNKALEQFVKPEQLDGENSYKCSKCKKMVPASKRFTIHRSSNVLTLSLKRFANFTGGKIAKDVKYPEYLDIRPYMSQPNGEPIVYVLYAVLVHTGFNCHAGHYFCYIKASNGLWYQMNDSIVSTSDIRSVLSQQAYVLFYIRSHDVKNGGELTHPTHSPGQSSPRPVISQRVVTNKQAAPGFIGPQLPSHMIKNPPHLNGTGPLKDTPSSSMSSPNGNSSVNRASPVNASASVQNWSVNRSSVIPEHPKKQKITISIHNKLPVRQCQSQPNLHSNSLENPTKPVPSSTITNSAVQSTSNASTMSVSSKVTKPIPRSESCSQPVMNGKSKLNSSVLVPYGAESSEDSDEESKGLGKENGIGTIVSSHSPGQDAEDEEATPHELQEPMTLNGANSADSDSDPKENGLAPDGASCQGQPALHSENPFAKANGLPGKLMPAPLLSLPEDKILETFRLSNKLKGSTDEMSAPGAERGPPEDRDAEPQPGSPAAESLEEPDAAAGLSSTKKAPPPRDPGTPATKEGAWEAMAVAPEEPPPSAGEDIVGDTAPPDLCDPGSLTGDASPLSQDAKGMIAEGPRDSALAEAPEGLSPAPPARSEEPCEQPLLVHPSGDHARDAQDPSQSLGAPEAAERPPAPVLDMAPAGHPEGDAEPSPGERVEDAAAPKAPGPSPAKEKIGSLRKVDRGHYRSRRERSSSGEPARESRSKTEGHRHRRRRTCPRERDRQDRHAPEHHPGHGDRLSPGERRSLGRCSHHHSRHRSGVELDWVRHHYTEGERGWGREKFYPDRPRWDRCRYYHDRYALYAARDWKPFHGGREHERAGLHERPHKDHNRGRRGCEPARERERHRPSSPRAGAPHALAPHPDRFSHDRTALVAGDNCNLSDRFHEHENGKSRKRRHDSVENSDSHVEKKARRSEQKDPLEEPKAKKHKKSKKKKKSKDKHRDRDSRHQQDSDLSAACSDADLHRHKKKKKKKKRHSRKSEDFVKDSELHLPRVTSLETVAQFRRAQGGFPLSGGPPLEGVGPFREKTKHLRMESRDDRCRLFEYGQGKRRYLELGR
Outline: (§1)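 Each value is an average log2 ratio of fragment to vehicle, tested by unpaired t-test. The underlying Spectronaut label-free quantities were global-median-normalised, and only proteins with ≥2 unique peptides were included. Triplicate HEK293T lysate samples (495 µg) were exposed to fragment at 200 µM or vehicle for 3 h, then to Biotin-Ahx-Ub-VS at 0.5 µM final for 1 h, before NeutrAvidin enrichment of labelled DUBs, LysC and trypsin digestion, and diaPASEF LC-MS/MS.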

USP46 = USP46 (UniProt P62068)
Outline: as §1

USP47 = target: T2, USP47 (UniProt Q96K76)
T2 sequence (whole entry): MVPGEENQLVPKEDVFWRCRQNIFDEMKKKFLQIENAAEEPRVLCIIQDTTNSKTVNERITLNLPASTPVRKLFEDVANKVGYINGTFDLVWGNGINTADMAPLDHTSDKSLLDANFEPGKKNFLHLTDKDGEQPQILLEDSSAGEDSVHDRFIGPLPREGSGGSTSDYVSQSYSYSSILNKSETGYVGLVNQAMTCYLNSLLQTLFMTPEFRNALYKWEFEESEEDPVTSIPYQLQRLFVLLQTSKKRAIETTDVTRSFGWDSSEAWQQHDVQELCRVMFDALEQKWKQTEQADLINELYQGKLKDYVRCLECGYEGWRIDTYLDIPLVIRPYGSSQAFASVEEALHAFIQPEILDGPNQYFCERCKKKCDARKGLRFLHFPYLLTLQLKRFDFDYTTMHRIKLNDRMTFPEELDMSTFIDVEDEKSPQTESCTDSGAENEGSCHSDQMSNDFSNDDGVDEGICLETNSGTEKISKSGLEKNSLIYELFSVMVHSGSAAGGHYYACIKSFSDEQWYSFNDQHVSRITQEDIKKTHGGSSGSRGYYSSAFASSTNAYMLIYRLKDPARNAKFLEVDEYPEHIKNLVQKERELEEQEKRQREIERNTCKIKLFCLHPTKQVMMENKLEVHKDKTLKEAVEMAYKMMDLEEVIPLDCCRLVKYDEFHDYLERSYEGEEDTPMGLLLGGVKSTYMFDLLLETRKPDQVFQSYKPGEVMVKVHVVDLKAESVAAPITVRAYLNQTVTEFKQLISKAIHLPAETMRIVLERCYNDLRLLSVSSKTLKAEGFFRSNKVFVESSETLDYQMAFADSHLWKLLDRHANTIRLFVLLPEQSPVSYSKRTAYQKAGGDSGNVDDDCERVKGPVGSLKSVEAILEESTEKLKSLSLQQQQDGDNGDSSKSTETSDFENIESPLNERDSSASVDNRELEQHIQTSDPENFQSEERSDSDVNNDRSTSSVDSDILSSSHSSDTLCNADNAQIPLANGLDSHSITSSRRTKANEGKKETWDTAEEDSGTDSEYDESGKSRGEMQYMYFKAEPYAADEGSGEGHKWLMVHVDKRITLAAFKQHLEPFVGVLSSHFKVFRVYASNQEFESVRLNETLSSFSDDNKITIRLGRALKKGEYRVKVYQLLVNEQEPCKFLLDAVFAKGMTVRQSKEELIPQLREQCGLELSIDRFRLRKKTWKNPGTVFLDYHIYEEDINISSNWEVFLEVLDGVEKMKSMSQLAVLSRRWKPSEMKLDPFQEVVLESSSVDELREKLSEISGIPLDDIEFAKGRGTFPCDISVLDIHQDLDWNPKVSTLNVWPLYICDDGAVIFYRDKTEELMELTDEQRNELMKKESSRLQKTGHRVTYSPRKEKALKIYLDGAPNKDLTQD
Outline: as §1

USP48 = target: T3, USP48 (UniProt Q86UV5)
T3 sequence (whole entry): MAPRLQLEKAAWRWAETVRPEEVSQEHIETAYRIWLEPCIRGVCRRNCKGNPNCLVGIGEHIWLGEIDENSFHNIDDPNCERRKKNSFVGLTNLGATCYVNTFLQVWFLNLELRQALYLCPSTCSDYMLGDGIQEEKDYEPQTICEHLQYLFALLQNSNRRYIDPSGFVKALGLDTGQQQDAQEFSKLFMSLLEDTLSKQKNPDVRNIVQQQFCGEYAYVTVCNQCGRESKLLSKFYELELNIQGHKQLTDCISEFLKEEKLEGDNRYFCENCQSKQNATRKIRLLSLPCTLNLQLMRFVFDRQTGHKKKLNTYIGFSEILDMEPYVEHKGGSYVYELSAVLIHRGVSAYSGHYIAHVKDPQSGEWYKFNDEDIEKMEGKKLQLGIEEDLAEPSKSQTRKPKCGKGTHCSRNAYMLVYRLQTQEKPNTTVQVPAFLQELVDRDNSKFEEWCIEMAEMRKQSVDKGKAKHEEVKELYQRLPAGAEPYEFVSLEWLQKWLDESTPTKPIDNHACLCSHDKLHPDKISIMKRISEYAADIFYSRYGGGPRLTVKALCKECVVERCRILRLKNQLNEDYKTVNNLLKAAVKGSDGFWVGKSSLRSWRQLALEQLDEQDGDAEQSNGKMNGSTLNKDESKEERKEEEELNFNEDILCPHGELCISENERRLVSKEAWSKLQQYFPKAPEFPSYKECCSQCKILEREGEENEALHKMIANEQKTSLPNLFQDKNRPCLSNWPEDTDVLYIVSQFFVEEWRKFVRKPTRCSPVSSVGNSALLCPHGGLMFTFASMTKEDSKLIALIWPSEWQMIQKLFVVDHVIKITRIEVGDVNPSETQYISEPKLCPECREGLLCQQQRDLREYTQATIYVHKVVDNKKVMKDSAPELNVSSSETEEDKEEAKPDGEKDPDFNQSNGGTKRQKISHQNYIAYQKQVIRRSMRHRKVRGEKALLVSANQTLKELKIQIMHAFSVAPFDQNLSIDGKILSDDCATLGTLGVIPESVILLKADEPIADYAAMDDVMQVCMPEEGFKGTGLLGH
Outline: as §1

USP5 = target: T4, USP5 (UniProt P45974)
T4 sequence (whole entry): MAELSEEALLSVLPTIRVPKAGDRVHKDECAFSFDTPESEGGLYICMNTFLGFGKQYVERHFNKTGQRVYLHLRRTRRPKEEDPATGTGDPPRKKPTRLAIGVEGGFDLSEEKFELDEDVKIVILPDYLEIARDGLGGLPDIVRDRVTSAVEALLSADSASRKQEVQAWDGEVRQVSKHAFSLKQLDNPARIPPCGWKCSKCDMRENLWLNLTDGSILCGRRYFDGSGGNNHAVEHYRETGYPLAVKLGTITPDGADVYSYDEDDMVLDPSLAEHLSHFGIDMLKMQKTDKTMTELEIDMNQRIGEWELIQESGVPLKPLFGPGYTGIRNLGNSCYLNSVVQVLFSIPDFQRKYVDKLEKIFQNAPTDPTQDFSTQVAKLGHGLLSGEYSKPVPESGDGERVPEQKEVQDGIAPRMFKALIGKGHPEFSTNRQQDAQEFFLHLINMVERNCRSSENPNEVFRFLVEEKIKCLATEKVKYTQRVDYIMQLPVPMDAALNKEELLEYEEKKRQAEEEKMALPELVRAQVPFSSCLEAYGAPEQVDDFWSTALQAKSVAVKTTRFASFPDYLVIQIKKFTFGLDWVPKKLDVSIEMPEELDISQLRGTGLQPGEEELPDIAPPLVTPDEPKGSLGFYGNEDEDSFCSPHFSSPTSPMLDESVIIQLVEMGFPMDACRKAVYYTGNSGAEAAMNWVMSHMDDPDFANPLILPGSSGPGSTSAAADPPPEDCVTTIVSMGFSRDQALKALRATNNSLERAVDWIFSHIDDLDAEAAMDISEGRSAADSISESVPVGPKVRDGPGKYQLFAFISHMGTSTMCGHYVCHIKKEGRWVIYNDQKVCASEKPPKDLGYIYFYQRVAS
Outline: as §1

USP54 = USP54 (UniProt Q70EL1)
Outline: as §1

USP7 = USP7 (UniProt Q93009)
Outline: as §1

USP8 = target: T5, USP8 (UniProt P40818)
T5 sequence (whole entry): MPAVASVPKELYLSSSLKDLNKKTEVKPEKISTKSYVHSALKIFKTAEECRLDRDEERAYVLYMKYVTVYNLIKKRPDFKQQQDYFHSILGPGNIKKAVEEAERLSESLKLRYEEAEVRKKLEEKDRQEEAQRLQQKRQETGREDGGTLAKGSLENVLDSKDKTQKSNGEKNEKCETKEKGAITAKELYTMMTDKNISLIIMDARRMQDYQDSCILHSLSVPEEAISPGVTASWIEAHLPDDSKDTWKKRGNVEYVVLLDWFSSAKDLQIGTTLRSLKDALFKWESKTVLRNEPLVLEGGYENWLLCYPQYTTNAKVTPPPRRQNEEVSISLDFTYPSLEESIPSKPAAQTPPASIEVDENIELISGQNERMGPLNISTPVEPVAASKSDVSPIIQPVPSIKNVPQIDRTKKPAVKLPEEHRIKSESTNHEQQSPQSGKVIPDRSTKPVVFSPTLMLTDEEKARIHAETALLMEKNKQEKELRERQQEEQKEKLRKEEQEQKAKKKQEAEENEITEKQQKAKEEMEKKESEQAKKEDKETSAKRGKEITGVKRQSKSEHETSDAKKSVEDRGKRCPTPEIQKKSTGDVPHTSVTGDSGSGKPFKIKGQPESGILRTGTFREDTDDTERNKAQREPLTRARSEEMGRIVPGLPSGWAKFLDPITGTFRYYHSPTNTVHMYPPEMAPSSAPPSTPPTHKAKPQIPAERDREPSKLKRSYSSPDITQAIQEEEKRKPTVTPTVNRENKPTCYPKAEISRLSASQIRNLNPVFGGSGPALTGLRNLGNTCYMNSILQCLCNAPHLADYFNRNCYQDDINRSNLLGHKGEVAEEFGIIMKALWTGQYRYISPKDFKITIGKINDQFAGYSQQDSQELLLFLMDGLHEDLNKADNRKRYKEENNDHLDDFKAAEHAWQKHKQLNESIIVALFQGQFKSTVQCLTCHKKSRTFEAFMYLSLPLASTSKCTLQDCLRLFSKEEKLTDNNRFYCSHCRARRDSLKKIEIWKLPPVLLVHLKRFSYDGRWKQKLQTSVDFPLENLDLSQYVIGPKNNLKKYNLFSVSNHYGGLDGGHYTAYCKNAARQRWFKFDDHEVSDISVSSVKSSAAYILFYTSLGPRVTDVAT
Outline: as §1

USP9X = USP9X (UniProt Q93008)
Outline: as §1

UniProt O00487 = target: UniProt O00487
Outline: as §1

Measured: log2 ratio of Biotin-Ahx-Ub-VS probe labelling

Sequence of USP7 (Q93009 whole entry, looked up): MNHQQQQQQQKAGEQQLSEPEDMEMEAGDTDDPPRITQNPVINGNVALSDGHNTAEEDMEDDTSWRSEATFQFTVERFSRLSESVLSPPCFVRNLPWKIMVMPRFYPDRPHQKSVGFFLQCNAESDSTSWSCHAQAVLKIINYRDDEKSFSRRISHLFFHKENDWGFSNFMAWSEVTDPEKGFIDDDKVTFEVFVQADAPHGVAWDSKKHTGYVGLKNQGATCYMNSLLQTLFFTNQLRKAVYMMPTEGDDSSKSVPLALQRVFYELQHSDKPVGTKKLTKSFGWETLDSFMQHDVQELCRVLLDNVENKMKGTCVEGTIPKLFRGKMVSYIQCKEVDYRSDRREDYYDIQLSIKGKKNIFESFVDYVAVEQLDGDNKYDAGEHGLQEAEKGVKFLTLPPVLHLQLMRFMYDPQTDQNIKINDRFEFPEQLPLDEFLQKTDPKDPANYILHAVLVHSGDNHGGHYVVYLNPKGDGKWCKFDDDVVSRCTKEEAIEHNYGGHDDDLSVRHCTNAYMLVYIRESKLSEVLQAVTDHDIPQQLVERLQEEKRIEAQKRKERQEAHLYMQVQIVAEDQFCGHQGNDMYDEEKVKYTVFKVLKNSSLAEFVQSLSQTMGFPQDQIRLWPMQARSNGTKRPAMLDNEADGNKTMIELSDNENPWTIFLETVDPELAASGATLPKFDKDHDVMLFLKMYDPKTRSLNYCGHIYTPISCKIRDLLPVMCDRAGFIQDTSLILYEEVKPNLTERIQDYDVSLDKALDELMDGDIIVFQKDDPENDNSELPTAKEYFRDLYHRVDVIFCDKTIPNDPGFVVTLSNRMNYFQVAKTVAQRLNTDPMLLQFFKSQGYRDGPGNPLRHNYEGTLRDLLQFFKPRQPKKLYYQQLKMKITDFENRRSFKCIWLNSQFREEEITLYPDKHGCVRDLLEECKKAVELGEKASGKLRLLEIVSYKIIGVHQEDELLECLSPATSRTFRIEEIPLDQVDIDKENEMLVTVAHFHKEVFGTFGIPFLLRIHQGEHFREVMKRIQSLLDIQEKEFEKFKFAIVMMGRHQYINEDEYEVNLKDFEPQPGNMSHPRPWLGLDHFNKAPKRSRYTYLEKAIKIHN
Sequence of UniProt O00487 (O00487 whole entry): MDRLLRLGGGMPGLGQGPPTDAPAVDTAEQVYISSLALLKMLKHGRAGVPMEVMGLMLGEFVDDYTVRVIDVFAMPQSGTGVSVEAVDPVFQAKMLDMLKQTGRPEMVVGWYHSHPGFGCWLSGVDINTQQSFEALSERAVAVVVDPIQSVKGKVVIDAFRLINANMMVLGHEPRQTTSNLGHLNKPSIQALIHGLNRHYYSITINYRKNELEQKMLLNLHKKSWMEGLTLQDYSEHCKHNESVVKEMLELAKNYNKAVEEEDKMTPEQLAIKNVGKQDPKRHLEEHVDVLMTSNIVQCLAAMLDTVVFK
Sequence of USP9X (Q93008 whole entry): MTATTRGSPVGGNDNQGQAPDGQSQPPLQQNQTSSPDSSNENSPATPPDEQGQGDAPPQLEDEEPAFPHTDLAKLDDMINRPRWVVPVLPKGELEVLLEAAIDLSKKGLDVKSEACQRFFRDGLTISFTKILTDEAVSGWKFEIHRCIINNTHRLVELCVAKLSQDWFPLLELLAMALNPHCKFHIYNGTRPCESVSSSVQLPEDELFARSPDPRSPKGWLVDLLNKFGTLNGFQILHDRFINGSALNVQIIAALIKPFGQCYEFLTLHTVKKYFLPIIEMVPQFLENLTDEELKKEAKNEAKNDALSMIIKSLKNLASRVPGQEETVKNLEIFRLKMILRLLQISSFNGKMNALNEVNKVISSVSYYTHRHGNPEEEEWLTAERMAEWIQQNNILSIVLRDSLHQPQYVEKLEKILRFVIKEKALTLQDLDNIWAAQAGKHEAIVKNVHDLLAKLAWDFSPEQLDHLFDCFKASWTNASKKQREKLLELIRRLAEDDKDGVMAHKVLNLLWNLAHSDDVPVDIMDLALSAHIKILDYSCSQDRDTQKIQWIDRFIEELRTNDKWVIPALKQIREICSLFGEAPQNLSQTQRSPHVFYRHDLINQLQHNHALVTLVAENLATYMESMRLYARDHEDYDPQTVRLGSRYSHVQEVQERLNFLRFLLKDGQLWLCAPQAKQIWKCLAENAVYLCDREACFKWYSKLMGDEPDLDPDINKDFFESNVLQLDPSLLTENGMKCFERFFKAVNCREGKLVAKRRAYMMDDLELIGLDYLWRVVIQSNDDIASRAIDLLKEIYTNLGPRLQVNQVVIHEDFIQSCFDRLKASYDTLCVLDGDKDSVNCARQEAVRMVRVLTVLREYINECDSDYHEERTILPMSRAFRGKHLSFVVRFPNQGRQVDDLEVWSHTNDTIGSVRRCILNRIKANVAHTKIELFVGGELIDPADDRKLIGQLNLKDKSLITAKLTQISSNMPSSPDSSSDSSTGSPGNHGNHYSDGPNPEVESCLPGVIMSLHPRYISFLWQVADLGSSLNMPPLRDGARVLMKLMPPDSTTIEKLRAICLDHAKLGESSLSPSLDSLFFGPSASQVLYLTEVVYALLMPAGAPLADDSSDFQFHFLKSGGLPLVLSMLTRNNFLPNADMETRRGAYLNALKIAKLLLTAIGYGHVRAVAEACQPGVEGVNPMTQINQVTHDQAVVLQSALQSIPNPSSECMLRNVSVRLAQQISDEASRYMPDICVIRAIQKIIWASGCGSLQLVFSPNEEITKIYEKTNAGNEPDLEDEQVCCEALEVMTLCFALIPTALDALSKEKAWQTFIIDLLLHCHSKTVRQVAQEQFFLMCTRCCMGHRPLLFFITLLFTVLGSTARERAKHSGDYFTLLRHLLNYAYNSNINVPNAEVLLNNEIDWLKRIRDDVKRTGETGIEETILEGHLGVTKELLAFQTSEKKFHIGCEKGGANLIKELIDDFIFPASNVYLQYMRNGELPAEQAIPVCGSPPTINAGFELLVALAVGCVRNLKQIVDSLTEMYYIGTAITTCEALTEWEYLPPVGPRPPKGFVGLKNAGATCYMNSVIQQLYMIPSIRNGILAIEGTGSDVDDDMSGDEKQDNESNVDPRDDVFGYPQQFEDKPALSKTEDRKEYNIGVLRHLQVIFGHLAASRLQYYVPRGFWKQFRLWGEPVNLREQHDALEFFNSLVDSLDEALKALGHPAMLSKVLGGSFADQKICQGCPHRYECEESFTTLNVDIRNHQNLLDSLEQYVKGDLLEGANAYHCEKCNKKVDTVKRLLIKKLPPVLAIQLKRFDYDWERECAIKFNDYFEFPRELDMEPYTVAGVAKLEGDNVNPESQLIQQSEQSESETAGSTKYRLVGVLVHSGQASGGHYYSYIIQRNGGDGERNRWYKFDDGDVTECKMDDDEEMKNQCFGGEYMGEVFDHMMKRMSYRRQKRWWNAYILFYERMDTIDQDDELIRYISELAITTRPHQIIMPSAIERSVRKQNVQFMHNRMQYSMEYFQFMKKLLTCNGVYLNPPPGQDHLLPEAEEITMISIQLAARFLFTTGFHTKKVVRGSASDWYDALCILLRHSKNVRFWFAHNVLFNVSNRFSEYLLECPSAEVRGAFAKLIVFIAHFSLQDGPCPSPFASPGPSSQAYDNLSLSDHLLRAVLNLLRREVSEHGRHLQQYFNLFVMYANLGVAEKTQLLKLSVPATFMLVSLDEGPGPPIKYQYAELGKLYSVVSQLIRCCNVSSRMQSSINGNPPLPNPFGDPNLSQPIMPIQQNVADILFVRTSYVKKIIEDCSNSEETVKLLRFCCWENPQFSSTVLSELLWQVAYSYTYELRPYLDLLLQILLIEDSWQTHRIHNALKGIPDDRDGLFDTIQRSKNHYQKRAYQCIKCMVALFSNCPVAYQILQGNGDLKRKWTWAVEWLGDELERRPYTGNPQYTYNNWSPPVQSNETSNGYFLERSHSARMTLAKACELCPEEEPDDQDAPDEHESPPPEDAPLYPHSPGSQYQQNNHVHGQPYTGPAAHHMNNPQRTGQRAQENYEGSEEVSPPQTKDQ
Sequence of USP46 (P62068 whole entry): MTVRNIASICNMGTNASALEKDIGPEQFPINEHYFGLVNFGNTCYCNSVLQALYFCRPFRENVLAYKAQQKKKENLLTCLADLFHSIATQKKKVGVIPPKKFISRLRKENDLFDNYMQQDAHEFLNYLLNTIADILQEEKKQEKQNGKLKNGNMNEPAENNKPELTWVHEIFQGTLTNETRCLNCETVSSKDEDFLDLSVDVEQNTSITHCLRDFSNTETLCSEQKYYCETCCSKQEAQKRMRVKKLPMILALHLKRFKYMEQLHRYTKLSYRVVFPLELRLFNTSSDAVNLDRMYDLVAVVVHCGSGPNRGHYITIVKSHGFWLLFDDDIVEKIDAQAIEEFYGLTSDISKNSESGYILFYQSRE

Cl.O=C(CCl)NC1(c2ncccn2)CCC1
inactive: USP42 0.259 | USP46 0.267 | USP47 -0.186 | USP48 -0.0959 | USP5 -0.174 | USP54 -0.292 | USP7 -0.0088 | USP8 -0.47 | USP9X 0.117 | UniProt O00487 0.0465
